Laboratory results as given in PubChem BioAssay (NCATS).
Where “and” joins values, the source holds several entries; their conditions need not be identical. Equal values may be shown once. Inconclusive results are not listed. Where a call stands in place of a potency, no number is given. Calls of active or inactive are those of the source. Calls come from the whole dose curve; as a rule, active = well fitted curve in the direction sought with a large enough effect; inconclusive = small, poorly fitted or top-dose-only effect, or another doubt; inactive = no such curve, though single readings can be large; an effect the other way counts as inactive or inconclusive.

Columns and labels:
[1] = qHTS of pediatric cancer cell lines to identify multiple opportunities for drug repurposing: Primary screen for SK-N-MC cells (AID 1347093); note: potency is the fitted concentration of half-maximal effect
Outline: (§1)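 Metabolically active cells were quantified by ATP-dependent luminescence (CellTiter-Glo, 15 min at room temperature) following 48 h treatment. Cells had been plated at 500-1,000 per well and settled for 5 h beforehand.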

[2] = qHTS of pediatric cancer cell lines to identify multiple opportunities for drug repurposing: Primary screen for NB-EBc1 cells (AID 1347095); note: potency is the fitted concentration of half-maximal effect
Outline: (§2)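 Cells plated at 500-1,000/well in growth medium, compounds added after 5 h. MIPE tested at 11 points (from 0.78 nM), NPC at 8 points (from 0.59 nM). CellTiter-Glo luminescence after 48 h; concentration-response curves from primary screen.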

[3] = qHTS of pediatric cancer cell lines to identify multiple opportunities for drug repurposing: Primary screen for U-2 OS cells (AID 1347096); note: nearly all actives have a fitted effect of over 50% in size; note: potency is the fitted concentration of half-maximal effect
Outline: (§3)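 Cells (500-1,000/well) in growth media were settled 5 h at 37 degrees C, then given compounds for 48 h. Viability was read as CellTiter-Glo luminescence. Primary runs used MIPE at 11 points (0.78 nM-46 µM) and NPC at 8 points (0.59 nM-46 µM); follow-ups used 11 points.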

[4] = qHTS of pediatric cancer cell lines to identify multiple opportunities for drug repurposing: Primary screen for Saos-2 cells (AID 1347097); note: nearly all actives have a fitted effect of over 40% in size; note: potency is the fitted concentration of half-maximal effect
Outline: as §2

[5] = qHTS of pediatric cancer cell lines to identify multiple opportunities for drug repurposing: Primary screen for SK-N-SH cells (AID 1347098); note: nearly all actives have a fitted effect of over 65% in size; note: potency is the fitted concentration of half-maximal effect
Outline: (§4)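 Cells (500-1,000/well) rested 5 h, then received compounds for 48 h; metabolically active cells were measured by CellTiter-Glo luminescence. Final concentrations spanned up to 46 µM (MIPE, 11-point) or 0.59 nM-46 µM (NPC, 8-point) in primary screens, 11-point in follow-ups.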

[6] = qHTS of pediatric cancer cell lines to identify multiple opportunities for drug repurposing: Primary screen for NB1643 cells (AID 1347099); note: nearly all actives have a fitted effect of over 50% in size; note: potency is the fitted concentration of half-maximal effect
Outline: as §2

[7] = qHTS of pediatric cancer cell lines to identify multiple opportunities for drug repurposing: Primary screen for LAN-5 cells (AID 1347100); note: potency is the fitted concentration of half-maximal effect
Outline: as §3

[8] = qHTS of pediatric cancer cell lines to identify multiple opportunities for drug repurposing: Primary screen for BT-12 cells (AID 1347101); note: nearly all actives have a fitted effect of over 25% in size; note: potency is the fitted concentration of half-maximal effect
Outline: as §4

[9] = qHTS of pediatric cancer cell lines to identify multiple opportunities for drug repurposing: Primary screen for Rh18 cells (AID 1347102); note: nearly all actives have a fitted effect of over 65% in size; note: potency is the fitted concentration of half-maximal effect
Outline: as §3

[10] = qHTS of pediatric cancer cell lines to identify multiple opportunities for drug repurposing: Primary screen for OHS-50 cells (AID 1347103); note: nearly all actives have a fitted effect of over 40% in size; note: potency is the fitted concentration of half-maximal effect
Outline: as §4

[11] = qHTS of pediatric cancer cell lines to identify multiple opportunities for drug repurposing: Primary screen for RD cells (AID 1347104); note: nearly all actives have a fitted effect of over 55% in size; note: potency is the fitted concentration of half-maximal effect
Outline: as §2

[12] = qHTS of pediatric cancer cell lines to identify multiple opportunities for drug repurposing: Primary screen for control Hh wild type fibroblast cells (AID 1347106);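 note: series mostly up to about 46 µM; a drop in luminescence marks cytotoxicity and a rise apparent proliferation; nearly all actives have a fitted effect of over 55% in size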
Outline: as §3

[13] = qHTS of pediatric cancer cell lines to identify multiple opportunities for drug repurposing: Primary screen for Rh30 cells (AID 1347107); note: series mostly up to about 46 µM; nearly all actives have a fitted effect of over 75% in size
Outline: as §3

[14] = qHTS of pediatric cancer cell lines to identify multiple opportunities for drug repurposing: Primary screen for Rh41 cells (AID 1347108); note: nearly all actives have a fitted effect of over 70% in size; note: potency is the fitted concentration of half-maximal effect
Outline: as §2

[15] = qHTS of pediatric cancer cell lines to identify multiple opportunities for drug repurposing: Primary screen for MG 63 (6-TG R) cells (AID 1347105); note: nearly all actives have a fitted effect of over 50% in size; note: potency is the fitted concentration of half-maximal effect
Outline: as §2

[16] = qHTS of pediatric cancer cell lines to identify multiple opportunities for drug repurposing: Confirmatory screen for NB1643 cells (AID 1347109); note: nearly all actives have a fitted effect of over 45% in size; note: potency is the fitted concentration of half-maximal effect
Outline: as §3

[17] = qHTS of pediatric cancer cell lines to identify multiple opportunities for drug repurposing: Confirmatory screen for A673 cells (AID 1347110);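 note: potency is the fitted concentration of half-maximal effect; cells exposed to compound for 48 h before the viability read; nearly all actives have a fitted effect of over 65% in size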
Outline: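 qHTS titration format: primary MIPE 0.78 nM-46 µM (11 pts), NPC 0.59 nM-46 µM; confirmation 11 pts. 48 h, CTG luminescence.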

[18] = qHTS of pediatric cancer cell lines to identify multiple opportunities for drug repurposing: Confirmatory screen for SK-N-MC cells (AID 1347111);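 note: potency is the fitted concentration of half-maximal effect; cells exposed to compound for 48 h before the readout; nearly all actives have a fitted effect of over 70% in size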
Outline: as §1

[19] = qHTS of pediatric cancer cell lines to identify multiple opportunities for drug repurposing: Confirmatory screen for BT-12 cells (AID 1347112); note: nearly all actives have a fitted effect of over 55% in size; note: potency is the fitted concentration of half-maximal effect
Outline: as §3

[20] = qHTS of pediatric cancer cell lines to identify multiple opportunities for drug repurposing: Primary screen for BT-37 cells (AID 1347094); note: potency is the fitted concentration of half-maximal effect
Outline: as §2

Structure (SMILES)	Potency [1]	Potency [2]	Potency [3]	Potency [4]	Potency [5]	Potency [6]	Potency [7]	Potency [8]	Potency [9]	Potency [10]	Potency [11]	Potency [12]	outcome [13]	Potency [14]	Potency [15]	Potency [16]	Potency [17]	Potency [18]	Potency [19]	Potency [20]
O=C(c1ccc(F)cc1)C1CCN(CCn2c(=O)[nH]c3ccccc3c2=O)CC1	inactive	inactive	inactive	inactive	inactive	inactive	inactive	inactive	inactive	inactive	inactive	inactive	inactive	inactive						
O=C(Nc1ccc([N+](=O)[O-])cc1Cl)c1cc(Cl)ccc1O	1.3 µM (active) and 833 nM (active)	4.11 µM (active) and 743 nM (active)		2.31 µM (active) and 1.18 µM (active)		820 nM (active) and 590 nM (active)	1.3 µM (active) and 935 nM (active)	1.69 µM (active) and 1.93 µM (active)	3.72 µM (active)	1.51 µM (active) and 863 nM (active)	3.26 µM (active) and 1.48 µM (active)	inactive	inactive	2.35 µM (active)	3.66 µM (active) and 1.18 µM (active)	1.62 µM (active)	5.12 µM (active)	4.07 µM (active)	3.23 µM (active)	
CC(C)NCC(O)COc1ccc(CCOCC2CC2)cc1 (centres undefined)	inactive	inactive	inactive	inactive	inactive	inactive	inactive	inactive	inactive	inactive	inactive	inactive	inactive	inactive	inactive					
CN(C)C(=O)C(CCN1CCC(O)(c2ccc(Cl)cc2)CC1)(c1ccccc1)c1ccccc1	18.7 µM (active)	inactive	inactive	inactive	24.1 µM (active) and 15.4 µM (active)	26.6 µM (active)	18.7 µM (active)	19.3 µM (active) and 21.9 µM (active)	20.9 µM (active)	21.7 µM (active) and 19.5 µM (active)	26.4 µM (active) and 26.6 µM (active)	inactive		18.7 µM (active) and 16.8 µM (active)						24.3 µM (active)
CCN1CCCC1CNC(=O)c1cc(S(=O)(=O)CC)c(N)cc1OC (centres undefined)	inactive	inactive	inactive	inactive	inactive	inactive	inactive	inactive	inactive	inactive	inactive	inactive	inactive	inactive						
C[C@H]1c2cccc(O)c2C(O)=C2C(=O)[C@]3(O)C(O)=C(C(N)=O)C(=O)[C@@H](N(C)C)[C@@H]3[C@@H](O)[C@@H]21	inactive	inactive	inactive	inactive	inactive	inactive	inactive	24.3 µM (active)	inactive	inactive	inactive	inactive	inactive	inactive	inactive					
O=C(CCCN1CCC(O)(c2ccc(Cl)cc2)CC1)c1ccc(F)cc1	inactive	inactive	inactive	inactive		inactive			inactive	inactive		inactive	inactive	inactive						inactive
OCCN(CCO)c1nc(N2CCCCC2)c2nc(N(CCO)CCO)nc(N3CCCCC3)c2n1	23.5 µM (active)	inactive	inactive			inactive	inactive		inactive	21.7 µM (active)		inactive	inactive	inactive						inactive
Clc1ccc(C(c2ccccc2Cl)C(Cl)Cl)cc1 (centres undefined)	16.6 µM (active)	21.1 µM (active) and 18.7 µM (active)	inactive	16.8 µM (active) and 18.7 µM (active)	inactive	inactive		inactive	inactive			inactive	inactive			inactive			inactive	
COc1ccccc1N1CCN(CC(O)COc2cccc3ccccc23)CC1 (centres undefined)	inactive	inactive	inactive			inactive	inactive	inactive	inactive	15.5 µM (active)	inactive	inactive	inactive		inactive					inactive
CC(C)(C)C(=O)Oc1ccc(S(=O)(=O)Nc2ccccc2C(=O)NCC(=O)O)cc1	inactive	inactive	inactive	inactive	inactive	inactive	inactive	inactive	inactive	inactive	inactive	inactive	inactive	inactive	inactive					inactive
Cn1ccc2cc3c(cc21)CCN3C(=O)Nc1cccnc1	inactive	inactive	inactive	inactive			inactive	inactive	inactive	inactive	inactive	inactive	inactive	inactive	inactive					
NC(CO)C(=O)NNCc1ccc(O)c(O)c1O (centres undefined)	inactive	inactive	inactive	inactive	inactive	inactive		inactive	inactive	inactive		inactive	inactive	inactive	inactive					
CS(=O)(=O)CCNCc1ccc(-c2ccc3ncnc(Nc4ccc(OCc5cccc(F)c5)c(Cl)c4)c3c2)o1	93.5 nM (active) and 11.9 µM (active)	3.72 µM (active)	18.7 µM (active)	29.6 µM (active)	9.7 µM (active)		16.6 µM (active)		20.9 µM (active)		1.32 µM (active) and 26.6 µM (active)	inactive					20.8 µM (active)		13.1 µM (active)	
O=C1Cc2cc(CCN3CCN(c4nsc5ccccc45)CC3)c(Cl)cc2N1	inactive	inactive	inactive		inactive	inactive	inactive	inactive	inactive			inactive	inactive	inactive						
CC1(C)O[C@H]2CC(=O)OC[C@]23[C@H]2CC[C@@]4(C)[C@H](c5ccoc5)OC(=O)[C@H]5O[C@]54[C@]2(C)C(=O)C[C@@H]13	inactive	inactive	inactive	inactive	inactive	inactive	inactive	inactive	inactive	inactive	inactive	inactive	inactive	inactive	inactive					

Structure (SMILES)	Potency [1]	Potency [2]	Potency [3]	Potency [4]	Potency [5]	Potency [6]	Potency [7]	Potency [8]	Potency [9]	Potency [10]	Potency [11]	Potency [12]	outcome [13]	Potency [14]	Potency [15]	Potency [16]	Potency [17]	Potency [18]	Potency [19]	Potency [20]
Fc1ccc([C@@H]2CCNC[C@H]2COc2ccc3c(c2)OCO3)cc1	inactive	inactive	inactive	inactive	inactive	inactive	inactive	inactive				inactive	inactive	inactive						inactive
O=C1N(c2ccccc2)c2ccccc2C1(Cc1ccncc1)Cc1ccncc1	inactive	inactive	inactive	inactive	inactive	inactive	inactive	inactive	inactive	inactive	inactive	inactive	inactive	inactive						
CC#C[C@]1(O)CC[C@H]2[C@@H]3CCC4=CC(=O)CCC4=C3[C@@H](c3ccc(N(C)C)cc3)C[C@@]21C	0.118 µM (active)	0.526 µM (active)	0.935 µM (active)	2.64 µM (active)	0.242 µM (active)	inactive	16.8 µM (active) and 209 nM (active)	0.685 µM (active)		7.69 µM (active)	26.6 µM (active) and 662 nM (active)	inactive	inactive	0.743 µM (active)					inactive	
CCOC(=O)C(C)(C)Oc1ccc(Cl)cc1	inactive		inactive	inactive	inactive		inactive	inactive	inactive	inactive	inactive	inactive	inactive	inactive						inactive
NCCc1cnc[nH]1	inactive	inactive	inactive	inactive	inactive	inactive	inactive	inactive	inactive	inactive	inactive	inactive	inactive	inactive						inactive
CCC1(C)CC(=O)NC1=O (centres undefined)	inactive	inactive	inactive	inactive	inactive	inactive	inactive	inactive	inactive	inactive	inactive	inactive	inactive	inactive						inactive
C[C@](N)(Cc1ccc(O)c(O)c1)C(=O)O	inactive	inactive	inactive	inactive		inactive	inactive	inactive	inactive	inactive	inactive	inactive	inactive	inactive	inactive					
CCCCc1oc2ccccc2c1C(=O)c1cc(I)c(OCCN(CC)CC)c(I)c1	1.18 µM (active) and 13.3 µM (active)	8.33 µM (active)	7.43 µM (active)	18.7 µM (active) and 26.6 µM (active)	8.57 µM (active) and 21.7 µM (active)		1.48 µM (active)	4.32 µM (active) and 21.9 µM (active)	16.6 µM (active)	5.44 µM (active) and 11 µM (active)	26.4 µM (active) and 26.6 µM (active)	inactive	inactive			44.7 µM (active)	56.2 µM (active)	22.4 µM (active)	79.4 µM (active)	30.9 µM (active)
NC(=O)OCC(COC(N)=O)c1ccccc1	inactive	inactive	inactive		inactive	inactive	inactive	inactive	inactive	inactive	inactive	inactive	inactive	inactive						
Clc1ccc2c(c1)C(N1CCNCC1)=Nc1ccccc1O2	inactive	inactive	inactive	inactive	inactive	inactive	inactive	inactive	inactive	inactive	inactive	inactive	inactive	inactive						inactive
CC1COc2c(N3CCN(C)CC3)c(F)cc3c(=O)c(C(=O)O)cn1c23 (centres undefined)	inactive	inactive	inactive	inactive			inactive	inactive	inactive	inactive	inactive	inactive	inactive	inactive						inactive
COc1ccc2c(c1)c(CC(=O)O)c(C)n2C(=O)c1ccc(Cl)cc1	29.6 µM (active)	inactive	inactive				inactive	inactive	inactive	inactive	inactive	inactive	inactive	inactive	inactive					inactive
CCOC(=O)c1ncn2c1CN(C)C(=O)c1cc(F)ccc1-2	inactive	inactive	inactive	inactive	inactive	inactive	inactive	inactive	inactive	inactive	inactive	inactive	inactive	inactive						
Cc1ccccc1N1C(=O)c2cc(S(N)(=O)=O)c(Cl)cc2NC1C (centres undefined)	inactive	inactive	inactive	inactive	inactive	inactive	inactive	inactive	inactive	inactive	inactive	inactive	inactive	inactive	inactive					inactive
COc1cc2c(c(OC)c1OC)-c1ccc(OC)c(=O)cc1[C@@H](NC(C)=O)CC2	4.2 nM (active) and 1 nM (active)	42.2 nM (active) and 1 nM (active)		5.3 nM (active) and 1.32 µM (active)		0.0084 µM (active)		11 nM (active) and 1 nM (active)	inactive	4.9 nM (active) and 1 nM (active)		inactive	inactive	20.9 µM (active)	inactive	0.0447 µM (active)	0.0316 µM (active)	0.0398 µM (active)	0.0631 µM (active)	6.2 nM (active) and 172 nM (active)
